# PubChem BioAssay AID504467 (National Center for Advancing Translational Sciences (NCATS), 2011)
# Hit rate of the full screen: of about 330,000 compounds, about 7,700 (2.3%) were called active. About 26% were inconclusive and are not listed. The call rests on the fitted dose curve; in most records, active means well fitted inhibition curve with a large enough effect; inconclusive means small, poorly fitted or top-dose-only effect, or effect the other way; inactive means flat fitted curve, though single readings scatter. The entries come from a sample that favours actives as a whole.
# Assay: qHTS screen for small molecules that inhibit ELG1-dependent DNA repair in human embryonic kidney (HEK293T) cells expressing luciferase-tagged ELG1; further: nearly all actives have a fitted effect of over 55% in size
# Conditions: HEK293T ELG1-luciferase reporter, luminescence, 16 h, DNA damage induced by 5-fluorouridine; series mostly up to 46.1 µM; activity change, negative = inhibition: at the top concentration
# Outline: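 Cells (2,000 per well) received 5-fluorouridine plus test compound or DMSO and were incubated 16 hr at 37 °C, 5% CO2. Luciferase activity was read by luminescence 30 min after ONE-Glo addition; signal suppression marked inhibition of damage-induced ELG1 function.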
# On the % scale 0 is the no-effect control and ±100 the full control effect; potency means the concentration at half of the fitted maximal effect.
SMILES,"activity change, negative = inhibition",Potency
O=C(CN1CCc2ccccc21)NC(c1ccccc1)c1ccccc1,-0.985% (inactive),–
NC(=O)COC(=O)/C=C/c1ccc2ccccc2n1,-4.5% (inactive),–
COc1ccc2cc(S(=O)(=O)Nc3ccccn3)ccc2c1,-4.39% (inactive),–
Cc1ccc(-c2csc(N3CCN(c4cc5c(cc4Cl)nc(-c4ccncc4)n5CCOCCO)CC3)n2)cc1,-27.4% (inactive),–
CCN(C(=O)COC(=O)c1c(NC(C)=O)sc(C)c1C)C1CCS(=O)(=O)C1 (stereo not given),-2.68% (inactive),–
CCC1(c2ccccc2)NC(=O)N(CC(=O)Nc2ccccc2C(=O)NC2CCCC2)C1=O (stereo not given),4.06% (inactive),–
COc1ccc2[nH]c3nc(SCC(=O)NC4CC4)nnc3c2c1,8.12% (inactive),–
COc1ccc(-n2nc(C(=O)NCC(=O)Nc3cccc(C)n3)c3ccccc3c2=O)cc1,–,18.4 µM (active)
CN(c1ccccc1)S(=O)(=O)c1ccc(Cl)c(C(=O)OCC(=O)NCc2ccco2)c1,10.8% (inactive),–
CC1=C[C@H]2Cc3cc(C)cc(C)c3S(=O)(=O)[C@@H]2C=C1,–,16.4 µM (active)
O=C(N[C@H]1C/C=C\C(c2cccc(F)c2)N(Cc2ccccc2)C(=O)C1)OCC1c2ccccc2-c2ccccc21 (stereo not given in full),-4.08% (inactive),–
Cc1ccc(C(=O)NC23CC4CC(CC(C4)C2)C3)c(Cl)c1,27.6% (inactive),–
CC(C(=O)Nc1ccc(O)c(C(=O)O)c1)N1C(=O)/C(=C/c2cccs2)SC1=S (stereo not given),10.8% (inactive),–
O=C(NC(=S)Nc1ccc(S(=O)(=O)N2CCOCC2)cc1)c1ccccc1[N+](=O)[O-],5.03% (inactive),–
COc1ccc(CCn2c(-c3ccco3)nc3nc4ccccc4nc32)cc1OC,–,4.61 µM (active)
CCN(CC)c1ccc(NC(=O)CN2CCN(c3ccccn3)CC2)cc1,-8.23% (inactive),–
COc1ccc(NC(=O)C2CCN(S(=O)(=O)c3ccc4[nH]c(=O)oc4c3)CC2)c(OC)c1,12.8% (inactive),–
CC(C)N(C(=O)[C@H]1C[C@H](CC(=O)NCCC2=CCCCC2)C(=O)N2CCc3c([nH]c4cc(CCC(=O)N(C)C)ccc34)[C@]12C)C(C)C,-10.1% (inactive),–

SMILES,"activity change, negative = inhibition",Potency
N#Cc1c(-c2ccccc2)nc(SCc2ccc([N+](=O)[O-])cc2)[nH]c1=O,-0.721% (inactive),–
CCCOc1ccc(C(=O)C(CCC(CNCC)C(=O)c2ccc(OCCC)cc2)CNCC)cc1 (stereo not given),–,23.1 µM (active)
CCNS(=O)(=O)c1ccc(CCC(=O)N2CCN(c3ccc(OC)cc3)CC2)cc1,-9.27% (inactive),–
COc1ccc(-c2cc(C(F)(F)F)nc(SCC(=O)Nc3ccc4c(c3)OCO4)n2)cc1OC,-18.9% (inactive),–
O=C(COC(=O)c1c2c(nc3ccccc13)/C(=C\c1cccs1)CCC2)Nc1ccccc1Cl,–,16.4 µM (active)
Cc1sc2ncn(CC(=O)NCCCC(=O)N(C)Cc3ccccc3)c(=O)c2c1C,-3.5% (inactive),–
O=C(OCc1cc(=O)n2ccsc2n1)C1(c2ccc(Cl)cc2)CC1,-0.471% (inactive),–
COc1cccc(CC(=O)Nc2nc(-c3ccc(OC)c(OC)c3)cs2)c1,–,25.9 µM (active)
OC(COc1ccc(F)cc1Cl)CN1CCc2ccccc2C1 (stereo not given),1.72% (inactive),–
CC(Oc1ccc(F)cc1)C(=O)Nc1cc(S(=O)(=O)N2CCOCC2)ccc1N1CCN(C)CC1 (stereo not given),4.53% (inactive),–
CC(=O)Nc1ccc(S(=O)(=O)NC(C)C(=O)OCCOc2ccc(F)cc2)cc1 (stereo not given),7.42% (inactive),–
O=c1ccc(S(=O)(=O)N2CCCC2)cn1Cc1nc(-c2ccccc2)no1,-15.5% (inactive),–
COc1ccc2nc3n(c(=O)c2c1)-c1cc(C)ccc1C(=O)NC3Cc1ccc(O)cc1 (stereo not given),-0.966% (inactive),–
Cc1ccc(C)c(N2CCN(C(=O)Cn3ncn4cccc4c3=O)CC2)c1,-9.5% (inactive),–
CC[C@@H]1CCCCc2ccccc2[C@@H](C(=O)C[C@H](O)CC(C)=O)OC1=O,-3.84% (inactive),–
COc1ccc(NC(=O)CN(C)C(=O)c2cc(C3CC3)nn2-c2ccccc2)cc1,-18.5% (inactive),–
COc1ccc(N2CCN(C(=O)c3ccccc3NC(=O)C3=C(C)OCCS3)CC2)cc1,5.9% (inactive),–
